PubChem BioAssay (NCATS)
Results filed as inconclusive are left out. A call without a number means that no potency is given here. Activity calls are given as the source filed them. Unless noted, the call rests on the fitted dose curve; in most records, active means well fitted inhibition curve with a large enough effect; inconclusive means small, poorly fitted or top-dose-only effect; inactive means flat fitted curve, though single readings scatter.

Biological target: Phospholipid hydroperoxide glutathione peroxidase GPX4 (Homo sapiens) (UniProt P36969)
Experiment: Primary qHTS Assay for Inhibitors of Recombinant Selenoprotein Glutathione Peroxidase 4 (GPX4) (AID 1845192); further: nearly all actives have a fitted effect of over 65% in size
Conditions: recombinant GPX4, GR-coupled NADPH fluorescence, 15 min; series mostly up to 50 µM
How it was run: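 GR-coupled readout: 100 nM GR, 1 mM GSH, 0.5 mM NADPH; NADPH fluorescence (ex 340/em 450 nm) read at t=0 and after 15 min RT. GPX4 200 nM, preincubated 30 min with compound; substrate 0.5 mM CHP.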

Phospholipid hydroperoxide glutathione peroxidase GPX4 (Homo sapiens), sequence (P36969 whole entry, looked up): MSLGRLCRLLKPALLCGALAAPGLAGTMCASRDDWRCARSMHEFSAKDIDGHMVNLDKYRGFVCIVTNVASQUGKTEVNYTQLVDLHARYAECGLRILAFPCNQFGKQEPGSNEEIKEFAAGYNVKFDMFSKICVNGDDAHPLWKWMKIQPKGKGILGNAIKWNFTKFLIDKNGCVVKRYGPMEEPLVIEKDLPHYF

SMILES | Potency
Nc1nc(Nc2ccc3c(c2)CC[C@@H](N2CCCC2)CC3)nn1-c1cc2c(nn1)-c1ccccc1CCC2 | inactive
O=C(O)[C@@H]1CCCN1 | inactive
CC[C@H]1OC(=O)[C@H](C)[C@@H](O[C@H]2C[C@@](C)(OC)[C@@H](O)[C@H](C)O2)[C@H](C)[C@@H](O[C@@H]2O[C@H](C)C[C@H](N(C)C)[C@H]2O)[C@](C)(OC)C[C@@H](C)C(=O)[C@H](C)[C@@H](O)[C@]1(C)O | inactive
CN[C@@H](C)C(=O)N[C@H](C(=O)N1CCC[C@H]1c1nc(C(=O)c2ccc(F)cc2)cs1)C1CCCCC1 | inactive
C[C@@H]1C[C@H]2[C@@H]3C[C@H](F)C4=CC(=O)C=C[C@]4(C)[C@@]3(F)[C@@H](O)C[C@]2(C)[C@@]1(O)C(=O)COC(=O)C(C)(C)C | inactive
COc1ccc(C=CC(=O)O)cc1 | inactive
CCn1c(N)c(C(=O)NC)c(=O)c2ccc(C#C[C@@](C)(O)COC)nc21 | inactive
N[C@@H]1CCCCN(c2c(F)cc3c(=O)c(C(=O)O)cn(C4CC4)c3c2Cl)C1 | inactive
CC(C)[C@H](N)C(=O)O | inactive
CCC=CCC=CCC=CCCCCCCCC(=O)O | inactive
CN(CCCCCCCCCCN(C)C(=O)Oc1cccc([N+](C)(C)C)c1)C(=O)Oc1cccc([N+](C)(C)C)c1 | inactive
C=CC1=C(C(=O)O)N2C(=O)[C@@H](NC(=O)/C(=N\OCC(=O)O)c3csc(N)n3)[C@H]2SC1 | inactive
NCCNc1ccc(NCCN)c2c1C(=O)c1ccncc1C2=O | inactive

System: not listed separately
Experiment: qHTS drug screen for cell cycle checkpoint inhibitors in PARPi-resistant BRCA-mutant ovarian cancer cell lines. (AID 1963452; calls by dose curve)
Conditions: PEO1/OlaR viability, CellTiter-Glo luminescence, 96 h; stronger effect = lower value
How it was run: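 PEO1, PEO4 and PEO1/OlaR ovarian cancer cells, 600 per well, exposed 96 h at 37C to a dilution series. Viability read by CellTiter-Glo luminescence, normalized to DMSO and empty wells; activity summarized as Z-AUC.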

SMILES | Z-AUC
Nc1nc(Nc2ccc3c(c2)CC[C@@H](N2CCCC2)CC3)nn1-c1cc2c(nn1)-c1ccccc1CCC2 | 0.211 (inactive)
CN[C@@H](C)C(=O)N[C@H](C(=O)N1CCC[C@H]1c1nc(C(=O)c2ccc(F)cc2)cs1)C1CCCCC1 | -0.196 (inactive)
Cc1cc2c(F)c(Oc3ncnn4cc(OC[C@@H](C)OC(=O)[C@H](C)N)c(C)c34)ccc2[nH]1 | 1.46 (inactive)

Same assay, conditions: PEO1/OlaR viability, CellTiter-Glo luminescence, 96 h; measured here: PEO1 parental Z-AUC; stronger effect = lower value

SMILES | Z-AUC
Nc1nc(Nc2ccc3c(c2)CC[C@@H](N2CCCC2)CC3)nn1-c1cc2c(nn1)-c1ccccc1CCC2 | -0.494
CN[C@@H](C)C(=O)N[C@H](C(=O)N1CCC[C@H]1c1nc(C(=O)c2ccc(F)cc2)cs1)C1CCCCC1 | -0.329
Cc1cc2c(F)c(Oc3ncnn4cc(OC[C@@H](C)OC(=O)[C@H](C)N)c(C)c34)ccc2[nH]1 | 0.526

Same assay, conditions: PEO1/OlaR viability, CellTiter-Glo luminescence, 96 h; measured here: PEO4 Z-AUC; stronger effect = lower value

SMILES | Z-AUC
Nc1nc(Nc2ccc3c(c2)CC[C@@H](N2CCCC2)CC3)nn1-c1cc2c(nn1)-c1ccccc1CCC2 | -0.517
CN[C@@H](C)C(=O)N[C@H](C(=O)N1CCC[C@H]1c1nc(C(=O)c2ccc(F)cc2)cs1)C1CCCCC1 | -0.73
Cc1cc2c(F)c(Oc3ncnn4cc(OC[C@@H](C)OC(=O)[C@H](C)N)c(C)c34)ccc2[nH]1 | 0.822
